Measured values from PubChem BioAssay AID2241 (Broad Institute, 2010).
Among all 21,000 compounds or so, about 110 (0.52%) were called active.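 Rule for the calls: active = most replicate scores above 10, or exactly half above 10 with mean activity above 10; inconclusive = mean activity below 10 while half the replicates exceed 10; inactive = most replicate scores below 10.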 Only a selection was taken, and actives are over-represented in it overall.

assay: inducers of caspase activity in MEF A1-2A-BIM cells, primary screen, A1 inhibitor project, cell-based, CaspaseGlo luminescence (AID 2241); settings: caspase-Glo luminescence, 3 h, active compounds read high, percent of clofoctol signal, DMSO as zero, concentration not given here;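 note: effector caspase 3 and 7 activity cleaving a DEVD luciferin substrate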

Caspase activation, inactive:
O=C(O)CCCC=C(c1ccccc1)c1ccccc1 -0.527%
O=C(CC1N=C2c3ccccc3N=C(SCc3ccccc3F)N2C1=O)NC1CCCCC1 (stereo not drawn) -0.498%
CCCOC(=O)c1cc2ccccc2oc1=O -1.82%
Cc1ccc(NC2=CC(=O)NC2)cc1 1.28%
CCCNC(=O)c1ccc2c(c1)N(Cc1ccc(F)cc1)CCS2 -0.988%
O=C(COc1ccccc1)NCCc1nc2ccccc2n1Cc1ccccc1 0.301%
O=C1CCCCC1C(=O)c1ccccc1 (stereo not drawn) -0.0515%
COc1cc(C2c3c(cc(OC)c(O)c3OC)CC(CO[C@@H]3O[C@H](CO)[C@@H](O)[C@H](O)[C@H]3O)C2CO)cc(OC)c1O (stereo partly drawn) -0.412%
C=CCn1c(SC)nnc1-c1ccc(OC)c(OC)c1 0.905%
C[C@H]1CN([C@@H](C)CO)C(=O)c2cc(NC(=O)C3CC3)ccc2O[C@@H]1CN(C)Cc1ccc(Oc2ccccc2)cc1 0.539%
C[C@@H]1CN([C@H](C)CO)C(=O)c2cc(NC(=O)Cc3cn(C)c4ccccc34)ccc2O[C@@H]1CN(C)S(=O)(=O)c1cccs1 -0.00537%
CC(C)CC1NC(=O)N(c2ccccc2)C1=O (stereo not drawn) 0.301%
Cc1noc(C)c1NC(=O)Nc1ccc2c(c1)C(=O)N([C@@H](C)CO)C[C@@H](C)[C@H](CN(C)Cc1ccc(C(F)(F)F)cc1)O2 -0.666%
S=C(Nc1cccc(Cl)c1)NC1CCSc2ccc(Cl)cc21 (stereo not drawn) 1.82%
CCSc1ccc2nnc(CCNC(=O)c3ccccc3)n2n1 0.0984%
O=C(Nc1ccccc1)Nc1ccc(C2SCCS2)cc1 -6.29%
c1ccc(-c2nc3ccccc3o2)cc1 -5.88%
O=C(COc1cccc(NC(=O)c2ccccc2)c1)NCCOc1ccccc1 -0.0599%
Cc1ccc(O)c(C(C)(C)C)c1 -0.605%
Cc1ccc(-c2nc(Nc3ccccc3F)sc2C)cc1 -0.917%
COc1ccc(S(=O)(=O)Nc2ccc3c(c2)C(=O)N([C@H](C)CO)C[C@@H](C)[C@H](CN(C)C(=O)Nc2ccc4c(c2)OCO4)O3)cc1 0.103%
COc1ccc(CN(C)C[C@@H]2Oc3ccc(NC(=O)Nc4cccc5ccccc45)cc3C(=O)N([C@H](C)CO)C[C@H]2C)cc1 -0.083%
CC1(C)CC(=O)C=C(Nc2ccccc2)C1 0.527%
